Bioassay records (PubChem)
L3MBTL1 inh = inhibitors of human L3MBTL1 | Q9Y468 | AlphaScreen L3MBTL1–H3K9me1 peptide binding | Potency, µM (titrated, usually from 57.1 µM), for the others: at the top dose activity, negative = inhibition, most hits filed as inhibitors | 230,000 tested, 0.66% active; further: on the % scale 0 is the no-effect control and ±100 the full control effect; nearly all actives have a fitted effect of over 60% in size
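Read-out is AlphaScreen signal from streptavidin donor and nickel chelate acceptor beads (10 ug/mL final each) bridging L3MBTL1 (50 nM) and biotinylated K9-monomethylated H3(1-15) peptide (75 nM), after 30 min compound exposure at room temperature.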
G9a inh = inhibitors of human histone lysine methyltransferase G9a; Potency, µM (doses to about 102 µM), for inactives: top-dose activity, negative = inhibition, usual class: inhibitors; G9a H3K9 monomethylation, AlphaScreen, 2 h; 350,000 tested, 8.8% active; Q96KQ7; AID 504332; further: on the % scale 0 is the no-effect control and ±100 the full control effect; nearly all actives have a fitted effect of over 75% in size
Target sequence (Q96KQ7 913-1193 limits assumed): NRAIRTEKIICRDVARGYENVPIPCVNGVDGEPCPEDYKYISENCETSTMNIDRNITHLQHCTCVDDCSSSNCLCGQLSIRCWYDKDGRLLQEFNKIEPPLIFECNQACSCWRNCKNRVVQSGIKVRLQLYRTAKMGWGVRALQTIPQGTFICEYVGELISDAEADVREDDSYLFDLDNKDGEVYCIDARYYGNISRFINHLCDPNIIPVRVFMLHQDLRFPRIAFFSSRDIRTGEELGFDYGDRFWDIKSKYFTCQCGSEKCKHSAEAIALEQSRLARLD
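Step 1: enzyme (final 20 nM) with compound, 15 min RT. Step 2: substrate peptide 500 nM and SAM 20 uM, 2 h RT. Step 3: anti-H3K9me1 antibody and AlphaScreen beads, 10 min, then plate read.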
Sfp inh = inhibitors of Bacillus subtilis Sfp phosphopantetheinyl transferase. Potency, µM, inactives show largest response in the series, negative = inhibition, actives largely listed as inhibitors. 310,000 tested, 3.5% active. AID 1490. Q9F4F7. Biochemical Sfp PPTase activity, qHTS;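 further: the enzyme is Sfp with the accession as filed and its product quenches rhodamine fluorescence; 0% = enzyme reaction without inhibitor and -100% = no enzyme wells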
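Reaction rates are the 30-min fluorescence difference (ex 525, em 598 nm) in wells containing 15 nM Sfp, 5 uM rhodamine-CoA and 12.5 uM BHQ-2-YbbR at pH 7.6 with 10 mM MgCl2.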
HP1b chromo inh = inhibitors of HP1-beta chromodomain binding to methylated histone tails; Potency, µM (highest dose often 114 µM), inactives show top-dose activity change, negative = inhibition, most hits filed as inhibitors; 390,000 tested, 0.56% active; AlphaScreen HP1-beta / biotin-H3K9me3 peptide binding; further: nearly all actives have a fitted effect of over 70% in size
Target sequence (P83916 whole entry, looked up): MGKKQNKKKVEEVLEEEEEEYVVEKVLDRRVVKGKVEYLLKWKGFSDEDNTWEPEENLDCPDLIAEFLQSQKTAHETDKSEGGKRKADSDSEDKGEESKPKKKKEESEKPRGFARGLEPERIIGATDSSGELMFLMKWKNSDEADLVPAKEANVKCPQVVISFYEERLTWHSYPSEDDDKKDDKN
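Compound inhibition of the preformed complex between 50 nM HP1-beta and 50 nM biotinylated H3K9me3 peptide was read by AlphaScreen. Buffer was PBS pH 7.4 with 0.01% Tween-20. Incubations ran 30 min at room temperature, with 10 ug/mL donor/acceptor beads.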
BAZ2B inh = inhibitors of human BAZ2B bromodomain; Q9UIF8; AlphaScreen BAZ2B-H3K14Ac peptide displacement; Potency, µM (top dose mostly 114 µM), without a hit: at the highest dose activity change, negative = inhibition, hits mostly inhibitors; 360,000 tested, 4.4% active; AID 504333; further: on the % scale 0 is the no-effect control and ±100 the full control effect; nearly all actives have a fitted effect of over 60% in size
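BAZ2B 50 nM plus b-H3(5-23)K14Ac 50 nM, PBS pH 7.4/0.01% Tween-20, 30 min RT; compound added (max 110 uM), 30 min RT; streptavidin donor/Ni-chelate acceptor beads 10 ug/mL final, 20 min dark; AlphaScreen read.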
JMJD2A Tudor inh = JMJD2A Tudor domain (human) inhibition; AlphaScreen JMJD2A-Tudor / H3K4me3 peptide binding; Potency, µM (top dose mostly 114 µM), for the others: at the top dose activity change, negative = inhibition, actives largely listed as inhibitors; 390,000 tested, 4.4% active; further: on the % scale 0 is the no-effect control and ±100 the full control effect; nearly all actives have a fitted effect of over 50% in size
Numbers without * were called inactive; ? = inconclusive; / = no result given; [ ] = remark or other dose. This is a sample that favours compounds with a hit; in the whole collection about 12% have one here. The call rests on the fitted dose curve; in most records, active means well fitted curve in the direction sought with a large enough effect; inconclusive means small, poorly fitted or top-dose-only effect, or another doubt; inactive means no such curve, though single readings can be large; an effect the other way counts as inactive or inconclusive. Potency means the concentration at half of the fitted maximal effect.

SMILES	L3MBTL1 inh	G9a inh	Sfp inh	HP1b chromo inh	BAZ2B inh	JMJD2A Tudor inh
Cn1c(=O)c2c(-c3ccc(Cl)cc3)ccnc2n(C)c1=O	/	14%[59 µM]	/	29%	-10%	-18%
CCCCCC(=O)N/N=C/c1cc(Br)c(O)c(OC)c1	-4%	50µM*	-13%	11%	-32%	-7%
O=S(=O)(/N=C/c1c(O)ccc2ccccc12)c1ccccc1	-6%	1.4µM*	-1%	79µM*	-20%	56µM*
COc1cc(/C=C/C(=O)c2ccc3c(c2)OCO3)cc(Cl)c1O	/	45µM*	-20%	?	?	?
CN(C)c1ccc(CNC(=O)CCCN2C(=O)CCn3nc(-c4cn(C)c5ccccc45)cc32)cc1	/	13%[59 µM]	/	9%[57 µM]	-4%	-27%
CC(=O)N1c2ccccc2C(=O)C1N1CCCCC1 (centres undefined)	-2%	50µM*	5%	45%	4%	-8%
CN(c1nnc(NC(=O)Nc2ccccc2C(F)(F)F)s1)C1CCCCC1	/	-16%[59 µM]	/	8%	-17%	-5%
CC(C)CCC[C@@H](C)[C@H]1CC[C@H]2[C@@H]3CC[C@@H]4C[C@H](O)CC[C@]4(C)[C@H]3CC[C@]12C	/	-1%[12.7 µM]	-7%	/	/	/
COC(=O)c1nnn(CC(=O)Nc2c(C)cccc2C)c1N	/	4%[59 µM]	/	8%	2%	-11%
CCOC(=O)N1CCN(c2c(F)cc3[nH]c(=S)[nH]c3c2Br)CC1	-18%[11.4 µM]	?	?	6%	-4%	-22%
Cc1cc(C)cc(N2C(=O)CSC23C(=O)N(Cc2c(F)cccc2Cl)c2ccccc23)c1 (centres undefined)	/	?	/	24%	-2%[57.1 µM]	-29%
CCC(=O)Nc1ccc2c(c1)ncn2-c1ccccc1OC	2%	45µM*	-23%	24%	14%	-23%
O=C(CNCc1ccco1)Nc1ccc(N2CCCCCC2)cc1	?	8.9µM*	-22%	40µM*	28µM*	20µM*
CC(/C=C/c1ccc(C)o1)=C\C(=O)O	4%	8.9µM*	10µM*	-16%	-3%	-31%
CCCCc1nc2c(c3c1C[C@H](C)OC3)CN(C(=O)Nc1cccc(C#N)c1)CC2	/	/	16%	/	/	/
O=C(CSc1nc2nc(-c3cccs3)cc(C(F)(F)F)c2c(=O)[nH]1)Nc1ccc(F)c(F)c1	28µM*	-22%	-25%	-1%	?	?
COc1ccccc1Nc1cc(C)nc2c(C)ccc([N+](=O)[O-])c12	?	25µM*	-9%	16µM*	11µM*	10µM*
C/C=C/Cn1c(SCCCc2ccccc2)nc2c1c(=O)[nH]c(=O)n2C	5%	45µM*	-25%	-10%	-6%	-25%
Cc1oc(C)c2c(=O)ccc3c(c12)OC(N)=C(C#N)C3c1ccccc1Cl (centres undefined)	?	28µM*	50µM*	-28%	?	-3%[11.4 µM]
O=C(CN1CCN(C(=O)c2cccc(S(=O)(=O)N3CCCC3)c2)CC1)Nc1cccc(F)c1	-2%	56µM*	/	29%	14%	-12%
C=C1c2ccccc2O[C@H](C(=O)OCC)[C@@H]1C1CCCCC1 (tested in a mixture with another compound)	/	68%	-26%	/	/	/
O=C(CN1C(=O)COc2ccc(S(=O)(=O)N3CCCC3)cc21)N1CCN(c2ccc(F)cc2)CC1	/	-43%[59 µM]	/	17%	?	-16%
O=C1NC(=S)S/C1=C\c1ccc(SCc2ccccc2)o1	28µM*	?	?	?	50µM*	25µM*
COc1cc(CN2CC(=O)N(c3cccc(Cl)c3C)C2=S)cc(OC)c1OC	/	10%[2.33 µM]	4%	5%	-11%	-12%
